MLL AF4-AF9 inh: MLL-AF4/AF9 protein interaction inhibition. P42568. AlphaScreen, biotin-AF4 peptide binding to FLAG-AF9. inhibition, % at 10 µM. 350,000 compounds, 0.47% hits. AID 651704;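 active = every replicate reaching a set inhibition limit, whatever the replicate mean, cut at about 25% in these data; inconclusive = mean inhibition reaches that limit but some replicates miss it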;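 note: 0% = plate neutral control median and 100% = total signal loss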
RAD52 anneal inh: RAD52 (human) annealing inhibition | P43351 | recombinant RAD52 DNA annealing, FRET fluorescence | inhibition, % at 18.7 µM | 360,000 compounds, 0.46% hits | AID 651710;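 active = every replicate showing at least 50% inhibition; inconclusive = mean inhibition at least 50% but not in every replicate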
DENV2 CPE rescue: protects cells from dengue virus 2 cytopathic effect. AID 651640. CPE inhibition, % at 9.99 µM. DENV2-infected cells, cytopathic effect rescue, plate reader. 350,000 compounds, 1.7% hits; in the data active = CPE inhibition above about 20%, passing the limit was not always enough; inconclusive = no clear call, values can overlap the other calls; tested in BHK-21 cells;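 note: 0% = median of neutral control wells and 100% = median of positive control wells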
RAD54 inh: RAD54 (human) branch migration inhibition; Q92698; 360,000 compounds, 0.14% hits; inhibition, % at 10.4 µM; RAD54 Holliday junction branch migration, FAM/BHQ fluorescence;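 active = mean normalized replicate activity at least 40 and at least half of replicates scoring 40 or more; inconclusive = only one of the two criteria met; inactive = mean below 40 and under half of replicates reaching 40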;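 note: 0% = median of neutral control wells and 100% = median of positive control wells; inhibitors cause a drop in the FAM fluorescence signal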
dFosB act: mouse delta FosB homodimer activation; purified delta FosB, TAMRA-CDK5 oligo fluorescence polarization; percent of positive-control signal above neutral wells; activation, % at 25 µM; 340,000 compounds, 0.99% hits;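 active = mean activation above about 17%, with every replicate also reaching it, limit read from the data, passing the limit was not always enough; inconclusive = only one of the two conditions met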
Target sequence (P13346 whole entry, looked up): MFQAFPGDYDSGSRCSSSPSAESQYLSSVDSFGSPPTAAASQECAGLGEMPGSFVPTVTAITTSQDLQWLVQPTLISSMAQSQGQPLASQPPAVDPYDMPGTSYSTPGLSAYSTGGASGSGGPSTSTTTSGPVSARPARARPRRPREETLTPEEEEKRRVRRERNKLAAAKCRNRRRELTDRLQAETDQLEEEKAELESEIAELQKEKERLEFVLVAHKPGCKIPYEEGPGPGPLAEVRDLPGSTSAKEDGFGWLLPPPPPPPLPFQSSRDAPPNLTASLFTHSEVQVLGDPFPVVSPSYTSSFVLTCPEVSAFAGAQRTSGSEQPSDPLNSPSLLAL
GSIS activator: GLuc luminescence reporter in INS-1E cells, primary screen for activators of glucose-dependent secretion of insulin; INS-1E GLuc reporter insulin secretion, 2-3 h; activation, % at 16.6 µM; 370,000 compounds, 0.61% hits; AID 743287;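 active = lowest replicate activation of at least 40%, so every replicate reaches that level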;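 note: 0% = median of neutral control wells and 100% = median of IBMX positive control wells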
* = called active by the depositor; i = inactive; ? = inconclusive; . = no result given; ! = not confirmed by another sample. The list is not random: actives were taken first. Their share in the collection is about 3.1%.

SMILES | MLL AF4-AF9 inh | RAD52 anneal inh | DENV2 CPE rescue | RAD54 inh | dFosB act | GSIS activator
CCN(Cc1ccc(OC)c(COC)c1)CC1CCCN(CCc2cccc(OC)c2)C1 (stereo not drawn) | 2 | -23 | 25* | 3 | -8 | -10
C[C@@H]1CN([C@H](C)CO)C(=O)c2cc(N(C)C)ccc2O[C@@H](C)CCCCO[C@H]1CN(C)Cc1ccc(C(F)(F)F)cc1 | 33* | -4 | -11 | -2 | . | -7
Cc1nc2cc(NC(=O)c3ccc([N+](=O)[O-])s3)ccc2s1 | 1 | -11 | 73* | -8 | -3 | 20
Cc1cccc(NC(=S)Nc2ccccn2)c1C | . | . | . | . | -9 | 41*
C[C@@H]1CN([C@H](C)CO)C(=O)c2cc(N(C)C)ccc2O[C@@H](C)CCCCO[C@@H]1CN(C)Cc1ccncc1 | 3 | -8 | 0 | 2 | . | 7
Cc1ccc(C(=O)NC(=S)c2c(C)cc3ccccn23)cc1 | 21 | -1 | 85* | -7 | . | .
CCOC(=O)Cc1c(C)nc(N)[nH]c1=O | -6 | -8 | 3 | 0 | 6 | -4
Cc1cc(NC(=O)COC(=O)c2oc3c(ccc4ccccc43)c2C)no1 | 1 | -14 | -3 | 0 | -7 | 43*
CC(=O)N1CC2(C1)[C@H](c1ccc(-c3ccc(C#N)cc3)cc1)[C@@H](CO)N2C(=O)C1CC1 | 0 | -13 | 84* | . | . | 10
Cc1ccc(S(=O)(=O)Nc2cccc3c2O[C@@H](CN(C)C)[C@@H](C)CN([C@H](C)CO)C3=O)cc1 | -2 | 6 | 4 | -1 | . | 16
CCCC#Cc1cnc2c(c1)C(=O)N([C@@H](C)CO)C[C@H](C)[C@H](CN(C)S(=O)(=O)c1cn(C)cn1)O2 | . | . | . | . | . | 8
CO[C@H]1CN(C)C(=O)c2cc(NC(=O)c3ccno3)ccc2OC[C@H](C)NC[C@@H]1C | -6 | i | -3 | -20 | . | -2
CCOc1ncccc1C(=O)OCC(=O)NCc1ccc(C(=O)OC)cc1 | -2 | -8 | 67* | 0 | 4 | 21
CCOC(=O)C1=C(C)NC(C)=C(C(=O)OCC)C1c1ccncc1 | -2 | 11 | 13 | . | . | .
O=C(C1CCCC1)N1C[C@@H]2[C@H](c3ccccc31)[C@H](CO)N2C(=O)Cc1ccccn1 | -1 | -72 | 0 | -27 | . | -19
Cc1ccc(NC(=O)Cn2cccc2C2=NC(c3ccccc3)CO2)cc1C (stereo not drawn) | -1 | 14 | 103* | -11 | -3 | .
CSc1nc(N)nc2c1ncn2CC(=O)NCc1ccccc1 | -3 | -7 | 8 | 4 | 7 | 1
O=C(N[C@@H]1CC[C@@H](CCNC(=O)C2CCOCC2)O[C@H]1CO)c1ccncc1 | 1 | 7 | 8 | -7 | . | -5
COc1cccc(CN2CCC(C(=O)Nc3ccc(-c4cccc(C)c4)cc3)CC2)c1O | 12 | 2 | -17 | -5 | 40* | .
Cc1cccc(/C=C2\Sc3ccc(C(=O)NCC4CCCO4)cc3N(C)C2=O)c1 (stereo not drawn) | 10 | -11 | -3 | -6 | 2 | -10
CCOC(=O)N1CCN(C(=O)COc2ccccc2OC)CC1 | . | . | . | -2 | -1 | 62*
CC(Sc1ccccn1)C(=O)Nc1ccc2c(c1)OCCO2 (stereo not drawn) | 0 | -1 | 27* | -1 | 1 | 15
Cc1ccc(NC(=O)Nc2ccc(S(N)(=O)=O)cc2)cc1 | 0 | -12 | -2 | . | -4 | 7
CCC(=O)N1CC[C@H]2[C@H](CO)Nc3ccc(C#Cc4ccc(OC)cc4)cc3[C@H]21 | 26* | -5 | 56* | . | . | 0
O=C(N[C@@H]1CC[C@@H](CCn2cc(-c3ccccc3)nn2)O[C@@H]1CO)c1ccccc1F | 1 | 2 | -2 | -5 | . | 1
SMILES | MLL AF4-AF9 inh | RAD52 anneal inh | DENV2 CPE rescue | RAD54 inh | dFosB act | GSIS activator
COc1ccc(NC(=O)Nc2ccc3c(c2)C(=O)N([C@H](C)CO)C[C@@H](C)[C@H](CN(C)CC2CC2)OCCCC[C@@H](C)O3)cc1 | 28* | 38 | 2 | 6 | . | -10
Cc1noc(C)c1NC(=O)N(C)C[C@H]1Oc2c(NC(=O)C3CCCCC3)cccc2C(=O)N([C@H](C)CO)C[C@@H]1C | -2 | 3 | -8 | -3 | 0 | 41*!
CO[C@H]1CN(C)C(=O)c2cc(NS(C)(=O)=O)ccc2OC[C@@H](C)N(C(=O)CN(C)C)C[C@H]1C | -2 | -6 | 8 | -9 | . | -5
O=C(C[C@H]1C=C[C@H](NC(=O)Nc2ccc(C(F)(F)F)cc2)[C@H](CO)O1)NCc1cc(F)cc(F)c1 | 0 | -5 | -11 | -7 | . | 12
O=C([C@@H]1[C@@H](CO)[C@@H]2Cn3c(cccc3=O)[C@H]1N2Cc1ccccc1)N1CCCCC1 | 0 | 13 | 50* | 16 | . | 19
CCOc1ncccc1C(=O)NNC(=O)c1ccccc1-n1cccc1 | -2 | -10 | -5 | -2 | -1 | 54*
CNC[C@H]1Oc2ccc(NS(=O)(=O)c3ccc(Cl)cc3)cc2C(=O)N([C@H](C)CO)C[C@H]1C | -5 | -13 | 28* | 3 | . | 6
COc1ccc(-c2nnc3ccc(SCC(=O)N4CCCCC4)nn23)cc1OC | -5 | -9 | 30* | -10 | 0 | 20
CC(C)NC(=O)N(C)C[C@@H]1Oc2ccc(NS(C)(=O)=O)cc2C(=O)N([C@H](C)CO)C[C@H]1C | -11 | 15 | -4 | -4 | . | 17
O=C(C[C@H]1C[C@@H]2c3cc(NC(=O)CC4CC4)ccc3O[C@@H]2[C@H](CO)O1)NCc1ccccc1F | -2 | 2 | 0 | -6 | . | -1
CCCNC(=O)N(C)C[C@H]1Oc2cc(C#CC3CC3)ccc2S(=O)(=O)N([C@@H](C)CO)C[C@@H]1C | -2 | 1 | ? | 3 | . | 1
CCNC(=S)N1CCc2cc(OC)c(OC)cc2C1COc1ccc(OC)cc1 (stereo not drawn) | 3 | -26 | -2 | . | -8 | -12

Screening results from PubChem.
